Bioassay records from PubChem.
NR3A LBD binder: modulates the human NR3A ligand-binding domain; NR3A LBD differential scanning fluorimetry, Tm shift; 0% = protein alone, 100% = glycine-bound protein; Tm shift relative to glycine control, % at 25 µM; 340,000 tested, 2.5% active;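 active = melting temperature shift of at least 10% of the positive control shift, at one fixed dose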
esBAF inh: inhibitors of esBAF chromatin remodeling in mouse ES cells | AID 602393 | 350,000 tested, 2% active | Bmi1-luciferase knock-in reporter, 24 h; 100% = twice the neutral-well signal | reporter increase, % at 12.5 µM; in the data active = activation above about 40%;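 note: 0% = median of the plate's neutral control wells and 100% = double that signal; a rise in the Bmi1 reporter signal indicates esBAF inhibition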
NadD inh: inhibitors of Staphylococcus aureus NadD. 360,000 tested, 0.78% active. inhibition, % at 20 µM. purified NadD enzyme, colorimetric absorbance read-out; in the data active = inhibition above about 26%
SMARCA2 act: SMARCA2 function activation, primary screen; 370,000 tested, 1% active; AID 652017; MG213 cells, MMTV-luciferase reporter, dexamethasone, overnight; activation, % at 9.1 µM; in the data active = activation above about 7.8%;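 note: 0% = vehicle wells and 100% = reference activator wells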
SKN-1 inh: blocks SKN-1 activity in C. elegans; inhibition, % at 21.8 µM; C. elegans VP596 Pgst-4::GFP/RFP ratio, acrylamide-induced, 24 h; 360,000 tested, 0.49% active; AID 624304;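 active = interference check ratio from 0.5 to 1.5 plus GFP to RFP signal ratio inhibition reaching or exceeding a fixed threshold, cut at about 30% in these data, passing the limit was not always enough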
Vif imaging: inhibitors of HIV Vif | HEK293T cells, Vif self-association by quenched fluorescence, imaging, 24 h | 340,000 tested, 0.35% active | inhibition, % at 7.49 µM; in the data active = inhibition above about 50%, passing the limit was not always enough
An asterisk follows results filed as active. An excerpt weighted towards active compounds, which were near 5.2% of everything screened.

Results for Cc1ccc(NC(=O)c2c(Cl)n(C)c3ccccc23)cc1 ?
NR3A LBD binder: -3.5; esBAF inh: 67.1*; NadD inh: -9.1; SMARCA2 act: 3.4; SKN-1 inh: -5.2; Vif imaging: -1.7

Results for COc1ccc(S(=O)(=O)N2CCSC2c2ccc(N)cc2)cc1 (stereo not given) ?
NR3A LBD binder: 10.5*; esBAF inh: -5.0; NadD inh: -1.3; SMARCA2 act: 2.8; SKN-1 inh: 4.3; Vif imaging: 4.1

How did Cc1ccnc(NC(=O)c2ccc(Br)s2)c1 do in these assays?
NR3A LBD binder: 0.0; esBAF inh: 0.0; NadD inh: -4.1; SMARCA2 act: 0.1; SKN-1 inh: 2.2; Vif imaging: -5.8

How did CN1C(=O)c2cc(NC(=O)Nc3cccc(Cl)c3)ccc2OC[C@@H]2O[C@@H](CC(=O)NCCc3ccncc3)CC[C@@H]21 do in these assays?
esBAF inh: 7.5

How did COc1ccc(/C=C/C(=O)NC(=S)NCCc2ccc(OC)c(OC)c2)cc1 do in these assays?
NR3A LBD binder: 9.0; esBAF inh: 9.1; NadD inh: -11.6; SMARCA2 act: 0.1; SKN-1 inh: 7.7; Vif imaging: 70.3*

Results for O=C(NCC(F)(F)F)[C@@H]1[C@@H](CO)[C@@H]2Cn3c(ccc(-c4cccnc4)c3=O)[C@H]1N2Cc1ccccc1 ?
esBAF inh: 3.1

How did COc1ccc(NC(=S)N2CCN(C/C=C/c3ccccc3)CC2)cc1 do in these assays?
NR3A LBD binder: 3.0; NadD inh: -4.4; SMARCA2 act: -0.3; SKN-1 inh: 2.6; Vif imaging: -9.8

Results for O=c1[nH]c(/C=C/c2cccc3ccccc23)nc2ccccc12 ?
NR3A LBD binder: -2.0; NadD inh: 2.7; SMARCA2 act: 2.6; SKN-1 inh: 5.9; Vif imaging: 2.2

How did Fc1ccccc1N1CCN(Cc2nc(-c3ccc(Cl)cc3Cl)no2)CC1 do in these assays?
NR3A LBD binder: 20.1*; esBAF inh: -8.0; NadD inh: 0.4; SMARCA2 act: -5.4; SKN-1 inh: 2.0; Vif imaging: 5.9

What do the screens show for `Cc1cc(/C=C2\SC(=Nc3ccccc3)NC2=O)c(C)n1-c1ccc(S(N)(=O)=O)cc1`?
NR3A LBD binder: -20.2; esBAF inh: 2.0; NadD inh: 45.8*; SMARCA2 act: 0.3; SKN-1 inh: -0.6; Vif imaging: -14.3

How did CSc1nnc(NC(=O)CCc2ccccc2)s1 do in these assays?
NR3A LBD binder: -1.9; esBAF inh: 12.5; NadD inh: 8.6; SMARCA2 act: 3.8; SKN-1 inh: -18.1; Vif imaging: 9.5

How did C[C@H](CO)N1C[C@H](C)[C@@H](CN(C)C(=O)Nc2ccc3c(c2)OCO3)Oc2ccc(NC(=O)Nc3ccccc3)cc2CC1=O do in these assays?
esBAF inh: 1.1

How did Cc1cccc(-c2cc(C(=O)Nc3sc(C)c(C)c3C(N)=O)c3ccccc3n2)c1 do in these assays?
NR3A LBD binder: 14.7*; esBAF inh: 9.7; NadD inh: 19.3; SMARCA2 act: -0.1; SKN-1 inh: -9.6; Vif imaging: -9.5

What do the screens show for `Clc1cccc(/C(Cc2nc3ccccc3[nH]2)=N\Nc2ccccc2)c1`?
NR3A LBD binder: 13.5*; NadD inh: 11.4; SMARCA2 act: 0.7; SKN-1 inh: 22.1; Vif imaging: -4.6

Results for COc1ccc(C)cc1NS(=O)(=O)c1ccc2c(c1)N(C)CCO2 ?
NR3A LBD binder: 17.9*; esBAF inh: 6.0; NadD inh: -6.2; SMARCA2 act: -4.6; SKN-1 inh: 13.7; Vif imaging: -5.7

What do the screens show for `COc1ccccc1C(=O)Nc1ccc(C(=O)/C=C/c2cccs2)cc1`?
NR3A LBD binder: 11.2*; esBAF inh: 7.6; NadD inh: -9.7; SMARCA2 act: 5.9; SKN-1 inh: 9.7; Vif imaging: -8.0

What do the screens show for `O=C(NCCc1ccc(Cl)cc1)c1ccc(Br)s1`?
NR3A LBD binder: -1.2; esBAF inh: 64.3*; NadD inh: -1.4; SMARCA2 act: 2.5; SKN-1 inh: -4.3

Results for COc1ccc(CN(C)C[C@H]2Oc3ccc(NC(=O)C4CC4)cc3CC(=O)N([C@H](C)CO)C[C@H]2C)cc1 ?
esBAF inh: 7.8

What do the screens show for `C[C@H]1CN([C@@H](C)CO)C(=O)c2cc(NS(=O)(=O)c3ccc(Cl)cc3)ccc2O[C@@H]1CN(C)Cc1ccccc1`?
esBAF inh: -6.5

What do the screens show for `O=C(Nc1ccc2c(c1)OCCO2)C1CC(c2ccccc2Cl)=NO1` (stereo not given)?
NR3A LBD binder: -0.3; esBAF inh: 60.4*; NadD inh: -5.1; SMARCA2 act: -0.8; SKN-1 inh: 8.5; Vif imaging: -2.4

Results for CCC/C(=C1/c2ccccc2C(=O)N1c1ccccc1)c1ccc2[nH]ccc2c1 ?
NR3A LBD binder: 13.3*; esBAF inh: -14.1; NadD inh: 12.1; SMARCA2 act: 0.7; SKN-1 inh: 1.8; Vif imaging: -11.6

What do the screens show for `COc1cc(/C=N\Nc2ccc([N+](=O)[O-])cc2)ccc1OCC(=O)Nc1ccc(C)c(C)c1`?
NR3A LBD binder: 16.5*; esBAF inh: 10.3; NadD inh: 16.7; SMARCA2 act: -1.3; SKN-1 inh: -5.0; Vif imaging: -12.5

Results for O=C(Nc1ccc2c(c1)CCC2)C1CCCN(c2ncccn2)C1 (stereo not given) ?
NR3A LBD binder: 1.4; esBAF inh: 62.0*; NadD inh: 3.9; SMARCA2 act: 0.4; SKN-1 inh: -12.1; Vif imaging: -13.0

How did Cc1ccc(/C(N)=N/OC(=O)CCc2ccccc2)cc1 do in these assays?
NR3A LBD binder: -12.8; esBAF inh: 59.6*; NadD inh: -5.5; SMARCA2 act: 5.4; SKN-1 inh: 9.3; Vif imaging: 3.0

Results for COc1ccc(C(=O)Cn2c(=N)n(C)c3ccccc32)cc1 ?
NR3A LBD binder: 0.9; esBAF inh: 87.4*; NadD inh: -8.4; SMARCA2 act: 4.8; SKN-1 inh: 11.0; Vif imaging: -2.6

Results for COc1ccc(C(=O)COC(=O)c2cccc(-n3cnnn3)c2)c(OC)c1 ?
NR3A LBD binder: -4.4; esBAF inh: 56.1*; NadD inh: 9.5; SMARCA2 act: 4.7; SKN-1 inh: 9.2; Vif imaging: 1.3

How did COCCNC(=O)C[C@@H]1C[C@H]2c3cc(NC(=O)NC4CCCC4)ccc3O[C@H]2[C@@H](CO)O1 do in these assays?
esBAF inh: 4.7

What do the screens show for `C[C@@H]1CN([C@@H](C)CO)C(=O)c2cc(NS(=O)(=O)c3cccs3)ccc2O[C@@H]1CN(C)S(=O)(=O)c1ccccc1`?
esBAF inh: 4.9

What do the screens show for `COc1ccc(NC(=O)Nc2nc3c(s2)CCCC3)cc1`?
NR3A LBD binder: 22.2*; NadD inh: 1.4; SMARCA2 act: 1.1; SKN-1 inh: 6.8; Vif imaging: 3.3

Results for Cc1[nH]n(-c2ccc(Cl)cc2)c(=O)c1C=Nc1ccc(S(=O)(=O)N2CCOCC2)cc1 ?
NR3A LBD binder: 32.0*; esBAF inh: 3.6; NadD inh: -0.2; SMARCA2 act: -1.1; SKN-1 inh: 5.3; Vif imaging: -1.2
